Source: the supplement of paper PMC6555819

Tested on: PXR:RXRa (NR concentration 270 nM, RXRa partner concentration 90 nM)
Assay: PBM binding z-score (relative to random genomic background probes); higher = stronger binding; sequences stand for … in GC…GCGATTGACAGCGTAGAATGAAGG
Method in brief: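 The probes on custom Agilent 4×180K protein-binding microarrays were double-stranded, with 34-nt variable regions bearing direct-repeat seeds, single-nucleotide variants, half-site ablations and random human genomic background sequences. Incubation lasted 1 h with ligand-free nuclear receptor dimers in PBS pH 7.4, 2% milk, 0.02% Triton X-100, 1 mM DTT, 0.2 mg/mL BSA and 0.4 mg/ml salmon testes DNA. Antibodies against each partner (one per run) detected bound dimers, and fluorescence scans were regression-normalized. Binding z-scores take the random background probes as reference.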

Sequence | PBM binding z-score
CGTCCAAGGTCATAGGAGATCAGTGAAGACAGAT | 4.44
CCTTACGGGTCAAGGCTATAGCACGGGTGGTACG | 2.58
CGAACGAGGGCATGAGTTGATAGCAAATGCCGAT | 0.562
CCAGACAGGTGAGAAGGTAACTCCGCCTCGATTA | -0.515
TCTACTAGTTGATTAGGGCAACCGAAACAGCGGA | 0.00114
GAGACAGGGTCAAGGCCAGAGTACGCGTATTGAT | 3.78
TCTAGTTGGTCACGGAGGTCACTCACGACGGGTA | 3.9
CTCGAAAGGTCGGTTGAGGTGTGTATACGGATAA | 1.43
CCTACTGGGCCATTCAGAGTTCATTGATCATATG | 4.72
CAGCCTAGGTTAGGGCCAGTATAGGAGGAACGTT | -0.636
GCGACTGGGGCCAAGCAGGTTACCATAAGGTTGG | -0.00892
CGAACGAGGGCATGAGTTGATGGCAAATGCCGAT | 0.243
GGAACGATGGCAAGTTGATAGCAGAGTTTGATGG | -0.323
CGTCCAAGGTCAAAGGTCAGTCAAGAGATGACGG | 7.08
CGTCCAAGGTCAAAGGTCAGTGCAGAGATGACGG | 7.08
CCTTCTGGGCCAAAGGTCATTGATTCCAATGCTC | 5.52
TTTTGTAGATCAAGCAGGTTAAGAAAGCCTGAGT | 0.303
AAGACAGGGTCATCGTAGGCCAGAGTACGCACAG | 4.95
GCTAGCAGGCCATTTAGGTCACTCAATGACGGGC | 0.564
AATACAGGGTCACTAGGCCAGAGTTGGTACGAAT | 3.38
TCATATAGGTAATACAGGTGAAAGTGGGCATCTA | 1.02
CGAACTAGGTCTAGGACAGTGAATCTCCGCACGC | -0.626
